Results: PubChem BioAssay (NCI)
The panel holds about 83,000 compounds, 20% with a hit somewhere; the sample as a whole holds those more often.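 Interpretation: 100, growth as untreated; towards 0, rising growth inhibition; 0, no net growth; 0 to -100, cell death. Compounds scoring below 10 were considered active.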 The source made the active and inactive calls.

tested on: MOLT-4 leukemia; experiment: NCI-60 one-dose screen, 48 h (100 = growth as untreated, 0 = no growth, -100 = all killed); conditions: 10 µM unless noted
Description: Growth inhibition of the MOLT-4 human tumor cell line is measured as a screen for anti-cancer activity. Cells are grown in 96 well plates and exposed to the test compound for 48 hours. Compounds are tested at a single concentration, which is 10^-5 M for most compounds. The reported endpoint is percent growth (GI% or GIPRCNT), where numbers from 0 - 100% represent growth inhibition, and numbers from -100% - 0 represent cell death. For example, a value of 40 represents 60% growth inhibition. A value of 0 means no net growth occurred over the course of the experiment. A value of -40 indicates 40% of cells at the beginning of the experiment died by the end of the experiment. A value of -100 means all cells are dead at the end of the experiment.
NCI-60 Human Tumor Cell Lines Screen was performed using the standard one-dose NCI protocol, which is described in more detail at https://dtp.cancer.gov/discovery_development/nci-60/default.htm.
Compounds with GIPRCNT values below 10 were considered active. Activity score was based on GIPRCNT using the following formula: […]
Score is 0 for GIPRCNT values of 100 or above, 50 for GIPRCNT values of 0, and 100 for GIPRCNT values of -100.

| SMILES | growth |
| --- | --- |
| CC1(C)CC[C@]2(C(=O)O)CC[C@]3(C)C(=CC[C@@H]4[C@@]5(C)C/C(=C/c6cccnc6)[C@H](O)C(C)(C)[C@@H]5CC[C@]43C)[C@@H]2C1 | 4.37% [100 µM] (active) |
| CC[C@@](C)(NC(=O)[C@H](C)NC(=O)CCNC(=O)C(C)(C)NC(=O)[C@H](C)NC(=O)[C@@H]1CCCN1C(=O)[C@@](C)(CC)NC(=O)[C@H](Cc1ccccc1)NC(=O)C1CCCN1C(=O)C(C)(C)NC(=O)C1CCCN1C(=O)C(C)(C)NC(C)=O)C(=O)NCCC(=O)N[C@@H](CC(C)C)C(=O)NC(C)(C)C(=O)NCCC(=O)N[C@@H](CC(C)C)C(=O)NC(C)(C)C(=O)NC(C)(C)C(=O)N[C@@H](CC(C)C)C(=O)NCCC(=O)NCO (stereo not given in full) | -61.1% (active) |
| COc1ccc(-c2ccc(NNC(=O)c3ccc(F)cc3)nn2)cc1OC | 60.2% (inactive) |
| COc1ccc2c3ccnc(C(F)(F)F)c3n(CCCCN)c2c1 | 51% (inactive) |
| COC(=O)c1cc(O)c2c(c1C(=O)OC)C[C@H]1[C@@H]3CC=C4C[C@@H](O)CC[C@]4(C)[C@H]3CC[C@]21C | 35.6% (inactive) |
| N#C/C(C(=O)c1ccccc1)=C1/C(=O)Nc2ccccc21 | 90.4% (inactive) |
| COc1ccc(-c2cc(-c3ccc(Cl)cc3)nc(SCCCCCCC(=O)NO)n2)cc1 | 9.33% (active) |
| COCCCNc1nc(NC(=O)c2cc(Br)cc(C(F)(F)F)c2)cc(-c2cccnc2)n1 | 80.1% (inactive) |
| CSc1nc2sc3cc(Cl)c(Cl)cc3n2c(=N)c1C#N | 95.5% (inactive) |
| CN(C)CCCNc1nc(-c2cccc(C(Cl)(Cl)Cl)c2)nc(C(Cl)(Cl)Cl)n1 | 84.4% (inactive) |
| CC(C)C1=NOC(=O)C1=Cc1cn(-c2cccnc2)nc1-c1ccccc1 | 11.8% (inactive) |
| CCN1c2ccccc2C(Cl)(c2ccc(N(C)C)cc2)c2ccccc21 | 65.6% (inactive) |
| O=C(CCCCCCSc1nc(-c2ccc(Cl)cc2)cc(-c2ccc(Cl)cc2)n1)NO | 11.4% (inactive) |
| O=C(N=c1n(-c2ccccc2)nc2n1CCN2C1=NCCN1)c1ccc(Cl)cc1 | 77.7% (inactive) |
| COc1ccc(NCc2cn(-c3ccc(C(=O)O)cc3)nc2-c2ccc(C(=O)O)cc2)cc1C(F)(F)F | 123% (inactive) |
| NC(=O)c1c(NC(=O)COC(=O)Cc2ccccc2F)sc2c1CCC2 | 86.6% (inactive) |
| CCn1cc(-c2cc(-c3ccc(Cl)cc3)nc(N)n2)c(-c2ccc(Br)cc2)n1 | 83.4% (inactive) |
| CCOC(=O)c1sc2nc(-c3cc(OC)c(OC)c(OC)c3)nc(N3CCOCC3)c2c1C | 17.1% (inactive) |
| Cc1cccc(C[C@H](NC(=O)Nc2ccc(Cl)cc2F)C(=O)N[C@@H]2C(=O)N3C[C@H](O)C[C@H]3C(=O)N3CCN(C)C[C@H]3C(=O)N[C@@H](C)C(=O)N3C[C@H](C)C[C@H]3C(=O)O[C@H]2C)c1 | 43.4% (inactive) |
| CC(C)C1=NOC(=O)C1=Cc1cn(-c2ccco2)nc1-c1ccccc1 | 20.7% (inactive) |

| SMILES | growth |
| --- | --- |
| O=c1c2c3c(sc2n2cnnc2n1Cc1ccccc1)CCCC3 | 86.3% (inactive) |
| O=S(=O)(NCCCNc1nccc(-c2c(-c3cccc(F)c3)nc3occn23)n1)c1cccc2ccccc12 | 5.16% (active) |
| CCCCC(CC)COC(=O)C[N+](C)(C)CCOC(c1ccccc1)c1ccccc1 (stereo not given) | 40.7% (inactive) |
| Cc1cccc(/C=C2\N=C(c3ccccc3)N(c3ccc(S(N)(=O)=O)cc3)C2=O)c1 | 90.3% (inactive) |
| COC(=O)c1c(C)[nH]c(/C=C2\N=C(c3ccc[nH]3)C=C2OC)c1C | 1.37% (active) |
| C=C(C)[C@@H]1CC[C@]2(C(=O)OC)CC[C@]3(C)[C@H](CC[C@@H]4[C@@]5(C)CC/C(=N\OCCC(=NCCC#N)NOCCC#N)C(C)(C)[C@@H]5CC[C@]43C)[C@@H]12 | -26.8% [100 µM] (active) |
| C=CC1=C(C)C2=NC1=CC1=NC(=CC3=C(C)C4=C(O)C(C(=O)O)C(=C5NC(=C2)C(C)C5CCC(=O)O)C4=N3)C(CC)=C1C (stereo not given) | 96.9% (inactive) |
| N#C/C(C(=O)c1ccccc1)=C1/C(=O)Nc2ccc(Br)cc21 | 101% (inactive) |
| Nc1cc(C(=O)O)[nH]c(=S)n1 | 101% (inactive) |
| CCCCN(CC)CC(CC)Nc1cc(OC)cc2cccnc12 (stereo not given) | 111% (inactive) |
| COc1cc2c(c(OC)c1OC)-c1cc(I)c(O)cc1[C@@H](NC(C)=O)CC2 | 33.7% (inactive) |
| O=C(COc1cccc(/C=C2\Oc3ccccc3C2=O)c1)c1ccc([N+](=O)[O-])cc1 | 72% (inactive) |
| CC(C)=CC/C=C(/C)[C@H]1CC[C@]2(C)[C@@H]1CC[C@@H]1[C@@]3(C)CCCNC(C)(C)[C@@H]3CC[C@]12C | -25.6% [100 µM] (active) |
| COc1cc2c(c(OC)c1)C1c3cc(OC)ccc3NC(=O)N1CC2 (stereo not given) | 72.9% (inactive) |
| CCOC(=O)COc1ccc2c(c1)O/C(=C\c1ccc(O)cc1)C2=O | 117% (inactive) |
| O=C(Nc1cccc2cccnc12)c1cc(C(=O)c2ccc(Cl)cc2)n2ccc(-c3ccncc3)cc12 | 129% (inactive) |
| CCCCCCNC(=O)Nc1ncnc2c1ncn2-c1ccccc1 | 102% (inactive) |
| CCOC(=O)c1c[nH]n2c(=S)ncnc12 | 90.7% (inactive) |
| COc1ccc(C2=C(c3cn(C)c4ccccc34)C(=O)OC2)cc1OC | 32.4% (inactive) |
| CCNC(=O)N1CCc2c(Cl)c3c(c(OC)c2[C@@H]1[C@H]1OCc2c1ccc(OC)c2OC)OCCO3 | 30.8% (inactive) |
